Assay results from PubChem BioAssay (NCI).
This is part of a sample that, as a whole, favours compounds with a hit. Of some 83,000 tested, about 20% had one in any assay.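 Percent growth is the endpoint: 0 to 100 indicates growth inhibition (40 means 60% inhibition), 0 means no net growth, and negative values indicate cell death.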 The source made the active and inactive calls. The calls were made as follows: active = growth percent below 10; inactive = the rest.

Legend:
Experiment in all cases: NCI-60 one-dose screen, 48 h (100 = growth as untreated, 0 = no growth, -100 = all killed)
Conditions in all cases: 10 µM unless noted
HCT-15 colon = tested on: HCT-15 colon
HT29 colon = tested on: HT29 colon
SNB-75 CNS = tested on: SNB-75 CNS
SNB-19 CNS = tested on: SNB-19 CNS
U251 CNS = tested on: U251 CNS
PC-3 prostate = tested on: PC-3 prostate
SK-MEL-5 melanoma = tested on: SK-MEL-5 melanoma
UACC-62 melanoma = tested on: UACC-62 melanoma
LOX IMVI melanoma = tested on: LOX IMVI melanoma
SK-MEL-28 melanoma = tested on: SK-MEL-28 melanoma
SK-MEL-2 melanoma = tested on: SK-MEL-2 melanoma
EKVX NSCLC = tested on: EKVX NSCLC
SN12C renal = tested on: SN12C renal
UO-31 renal = tested on: UO-31 renal
TK-10 renal = tested on: TK-10 renal
ACHN renal = tested on: ACHN renal
CAKI-1 renal = tested on: CAKI-1 renal
A498 renal = tested on: A498 renal
CCRF-CEM leukemia = tested on: CCRF-CEM leukemia
MOLT-4 leukemia = tested on: MOLT-4 leukemia

Measured: growth

Cc1ccc2c(c1)C(C)Cc1c(N(C)C)ncnc1N2C (stereo not given)
inactive: HCT-15 colon 20.6% | SNB-75 CNS 14% | SNB-19 CNS 43.8% | U251 CNS 21.3% | PC-3 prostate 32.8% | SK-MEL-5 melanoma 15% | UACC-62 melanoma 33% | LOX IMVI melanoma 37.7% | SK-MEL-28 melanoma 56.6% | SK-MEL-2 melanoma 30% | EKVX NSCLC 27.2% | SN12C renal 44.9% | UO-31 renal 59.1% | TK-10 renal 14.1% | ACHN renal 53.3% | CAKI-1 renal 35.2% | CCRF-CEM leukemia 21.4% | MOLT-4 leukemia 30.6%
active: HT29 colon 4.7% | A498 renal -9.12%

CN(C)C1CCC(NC2=CC(=O)C=CC2=O)CC1 (stereo not given)
inactive: HCT-15 colon 114% | HT29 colon 116% | SNB-75 CNS 86.1% | SNB-19 CNS 115% | U251 CNS 111% | PC-3 prostate 104% | SK-MEL-5 melanoma 106% | UACC-62 melanoma 110% | LOX IMVI melanoma 97.9% | SK-MEL-28 melanoma 113% | SK-MEL-2 melanoma 107% | EKVX NSCLC 111% | SN12C renal 115% | UO-31 renal 92.3% | TK-10 renal 113% | ACHN renal 99.2% | CAKI-1 renal 100% | A498 renal 122% | CCRF-CEM leukemia 107% | MOLT-4 leukemia 102%

CCN(CC)CCC(=O)c1cccc2ccccc12
inactive: HCT-15 colon 102% | HT29 colon 110% | SNB-75 CNS 101% | SNB-19 CNS 102% | U251 CNS 104% | PC-3 prostate 95.3% | SK-MEL-5 melanoma 114% | UACC-62 melanoma 97% | LOX IMVI melanoma 94.3% | SK-MEL-28 melanoma 111% | SK-MEL-2 melanoma 114% | EKVX NSCLC 100% | SN12C renal 102% | UO-31 renal 87.6% | TK-10 renal 109% | ACHN renal 98.8% | CAKI-1 renal 90.7% | A498 renal 101% | CCRF-CEM leukemia 100% | MOLT-4 leukemia 102%

O=C(NCCc1c[nH]c2ccccc12)C1Cc2ccccc2CN1C(=O)c1ccco1 (stereo not given)
inactive: HCT-15 colon 111% | HT29 colon 114% | SNB-75 CNS 106% | SNB-19 CNS 112% | U251 CNS 98.5% | PC-3 prostate 96.9% | SK-MEL-5 melanoma 95.6% | UACC-62 melanoma 93.4% | LOX IMVI melanoma 94.9% | SK-MEL-28 melanoma 116% | SK-MEL-2 melanoma 69.5% | EKVX NSCLC 102% | SN12C renal 111% | UO-31 renal 53.5% | TK-10 renal 110% | ACHN renal 96.6% | CAKI-1 renal 107% | A498 renal 107% | CCRF-CEM leukemia 81.2% | MOLT-4 leukemia 77.1%

Nc1cc2c(cc1N)-c1cc(N)c(N)cc1C2
inactive: HCT-15 colon 97.4% | HT29 colon 107% | SNB-75 CNS 79.9% | SNB-19 CNS 107% | U251 CNS 99.1% | PC-3 prostate 80.5% | SK-MEL-5 melanoma 101% | UACC-62 melanoma 99.9% | LOX IMVI melanoma 94% | SK-MEL-28 melanoma 115% | SK-MEL-2 melanoma 111% | EKVX NSCLC 89.2% | SN12C renal 94.9% | UO-31 renal 53.9% | TK-10 renal 110% | ACHN renal 96% | CAKI-1 renal 93.8% | A498 renal 63.5% | CCRF-CEM leukemia 88.2% | MOLT-4 leukemia 92.3%

CCOc1ccc(/C=C/C=N/NC(N)=S)cc1
inactive: HCT-15 colon 58.4% | HT29 colon 62.1% | SNB-75 CNS 80.9% | SNB-19 CNS 95.8% | U251 CNS 90.1% | PC-3 prostate 94.1% | SK-MEL-5 melanoma 96% | UACC-62 melanoma 81.9% | LOX IMVI melanoma 77.4% | SK-MEL-28 melanoma 102% | SK-MEL-2 melanoma 108% | EKVX NSCLC 95.5% | SN12C renal 80.4% | UO-31 renal 38.3% | TK-10 renal 74.1% | ACHN renal 80.2% | CAKI-1 renal 83.9% | A498 renal 77.7% | CCRF-CEM leukemia 62.6% | MOLT-4 leukemia 35.8%

Nc1nc(N)c2nc(CNc3ccc(C(=O)CC(CCC(=O)O)C(=O)O)cc3)cnc2n1 (stereo not given)
active: SK-MEL-2 melanoma -6.72% | UO-31 renal 8.63% | CAKI-1 renal -3.87%
inactive: HCT-15 colon 33.3% | HT29 colon 36.7% | SNB-75 CNS 71.7% | SNB-19 CNS 42.9% | U251 CNS 36.2% | PC-3 prostate 33.6% | SK-MEL-5 melanoma 22.8% | UACC-62 melanoma 26.6% | LOX IMVI melanoma 20.5% | SK-MEL-28 melanoma 68.7% | EKVX NSCLC 42.8% | SN12C renal 30.9% | TK-10 renal 74.7% | ACHN renal 27.2% | A498 renal 51.4% | CCRF-CEM leukemia 17.8% | MOLT-4 leukemia 33%

COc1ccc(/C(=N/O)c2cc(F)c(F)c(OC)c2F)cc1O
inactive: HCT-15 colon 22.9% | HT29 colon 28% | SNB-19 CNS 38.8% | U251 CNS 18.2% | PC-3 prostate 21.5% | SK-MEL-5 melanoma 14.1% | UACC-62 melanoma 29.8% | LOX IMVI melanoma 46.5% | SK-MEL-28 melanoma 66.9% | EKVX NSCLC 45.5% | SN12C renal 45.7% | UO-31 renal 52.6% | TK-10 renal 88.7% | ACHN renal 48.4% | CAKI-1 renal 28.1% | CCRF-CEM leukemia 15.5% | MOLT-4 leukemia 37.4%
active: SNB-75 CNS -11% | SK-MEL-2 melanoma 3.65% | A498 renal 2.7%

COc1cc(Br)c(OC)cc1Br
inactive: HCT-15 colon 103% | HT29 colon 96.4% | SNB-75 CNS 90.4% | SNB-19 CNS 108% | U251 CNS 98.9% | PC-3 prostate 91.2% | SK-MEL-5 melanoma 98.4% | UACC-62 melanoma 94.8% | LOX IMVI melanoma 90% | SK-MEL-28 melanoma 105% | SK-MEL-2 melanoma 101% | EKVX NSCLC 76% | SN12C renal 110% | UO-31 renal 60.4% | TK-10 renal 140% | ACHN renal 92.4% | CAKI-1 renal 85.2% | A498 renal 88.7% | CCRF-CEM leukemia 116% | MOLT-4 leukemia 98.3%

NC(=O)c1ccc2c(c1)OCO2
inactive: HCT-15 colon 102% | HT29 colon 103% | SNB-75 CNS 84.2% | SNB-19 CNS 109% | U251 CNS 107% | PC-3 prostate 98.9% | SK-MEL-5 melanoma 99.2% | UACC-62 melanoma 103% | LOX IMVI melanoma 95.4% | SK-MEL-28 melanoma 108% | SK-MEL-2 melanoma 114% | EKVX NSCLC 95.1% | SN12C renal 108% | UO-31 renal 102% | TK-10 renal 91.7% | ACHN renal 109% | CAKI-1 renal 93.5% | A498 renal 86.8% | CCRF-CEM leukemia 102% | MOLT-4 leukemia 105%

CCSc1nnc(NC(=O)Cc2ccc(Cl)cc2)s1
inactive: HCT-15 colon 98.3% | HT29 colon 114% | SNB-75 CNS 106% | SNB-19 CNS 97.4% | U251 CNS 98.7% | PC-3 prostate 101% | SK-MEL-5 melanoma 107% | UACC-62 melanoma 97% | LOX IMVI melanoma 97.1% | SK-MEL-28 melanoma 113% | SK-MEL-2 melanoma 73.4% | EKVX NSCLC 103% | SN12C renal 105% | UO-31 renal 40% | TK-10 renal 113% | ACHN renal 103% | CAKI-1 renal 102% | A498 renal 100% | CCRF-CEM leukemia 87.9% | MOLT-4 leukemia 103%

C=C1C(=O)O[C@H]2[C@H]1CC/C(COC(=O)NCCc1ccc(OC)cc1)=C\CC[C@@]1(C)O[C@@H]21
inactive: SNB-75 CNS 79.4% | SNB-19 CNS 45.8% | U251 CNS 59.3% | PC-3 prostate 45.6% | SK-MEL-5 melanoma 72.3% | SK-MEL-2 melanoma 63.4% | EKVX NSCLC 53.3% | SN12C renal 11.7% | A498 renal 62%
active: HCT-15 colon -7.21% | HT29 colon -58.3% | UACC-62 melanoma -46.7% | LOX IMVI melanoma -26.8% | SK-MEL-28 melanoma -5.94% | UO-31 renal -82.8% | TK-10 renal -7.32% | ACHN renal -6.86% | CAKI-1 renal -2.71% | CCRF-CEM leukemia 3.44% | MOLT-4 leukemia 2.83%

CCN(CC)S(=O)(=O)c1ccc2[nH]c(=O)cc(C(=O)Nc3ccc(OC)cc3OC)c2c1
inactive: HCT-15 colon 106% | HT29 colon 126% | SNB-75 CNS 110% | SNB-19 CNS 104% | U251 CNS 108% | PC-3 prostate 105% | SK-MEL-5 melanoma 111% | UACC-62 melanoma 103% | LOX IMVI melanoma 106% | SK-MEL-28 melanoma 123% | SK-MEL-2 melanoma 88.8% | EKVX NSCLC 166% | SN12C renal 108% | UO-31 renal 108% | TK-10 renal 115% | ACHN renal 103% | CAKI-1 renal 120% | A498 renal 146% | CCRF-CEM leukemia 92.6% | MOLT-4 leukemia 99.7%

O=C1NCC(c2cc3ccccc3[nH]c2=O)Nc2ccccc21 (stereo not given)
inactive: HCT-15 colon 106% | HT29 colon 98.3% | SNB-75 CNS 99.6% | SNB-19 CNS 102% | U251 CNS 102% | PC-3 prostate 93.2% | SK-MEL-5 melanoma 97.2% | UACC-62 melanoma 98.3% | LOX IMVI melanoma 98.5% | SK-MEL-28 melanoma 103% | SK-MEL-2 melanoma 100% | EKVX NSCLC 106% | SN12C renal 99.7% | UO-31 renal 76.8% | TK-10 renal 87.8% | ACHN renal 99.7% | CAKI-1 renal 88.1% | A498 renal 104% | CCRF-CEM leukemia 110% | MOLT-4 leukemia 111%

COc1cc(-c2csc(NC(=O)c3cc(C(F)(F)F)cc(C(F)(F)F)c3)n2)cc(OC)c1OC
active: SK-MEL-5 melanoma -30.1% | UACC-62 melanoma 3.9% | EKVX NSCLC 9.17%
inactive: HCT-15 colon 15.6% | HT29 colon 21.3% | SNB-75 CNS 52.5% | SNB-19 CNS 29.9% | U251 CNS 21% | PC-3 prostate 10.6% | LOX IMVI melanoma 26.5% | SK-MEL-28 melanoma 40.8% | SK-MEL-2 melanoma 21.5% | SN12C renal 25.3% | UO-31 renal 21.3% | TK-10 renal 33% | ACHN renal 36.1% | CAKI-1 renal 43.2% | A498 renal 11.1% | CCRF-CEM leukemia 29.3% | MOLT-4 leukemia 20.5%
